Dicer inh: inhibitors of Dicer pre-microRNA processing, primary screen, biochemical, cat-ELCCA, chemiluminescence; Endoribonuclease Dicer (Homo sapiens), Q9UPY3; cat-ELCCA pre-miR-21 Dicer processing; active compounds read high; z-score at 25 µM; 6% of 47,000 active; in the data active = z-score above about 3, passing the limit was not always enough;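 also: plate controls were vehicle for no effect and no enzyme for full effect; higher signal means more uncleaved substrate so more Dicer inhibition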
* marks the source's active call; other numbers are inactive results. The entries come from a sample that favours hits as a whole.

SMILES	Dicer inh
Cc1c(C(=O)N(Cc2cccs2)C2CCS(=O)(=O)C2)oc2ccccc12 (configuration not stated)	1.68
C=CCSc1nc2ccccc2n1CC(=O)O	1.51
COc1ccc(C2C(C(=O)c3cccs3)=C(O)C(=O)N2CCCn2ccnc2)cc1 (configuration not stated)	-0.81
Cn1cc(Br)c(-c2cccc(NS(=O)(=O)c3ccc(Cl)cc3)c2)n1	0.02
N#Cc1cc2c(nc1SCC(=O)Nc1ccc(F)cc1)CCC2	0.93
O=C(Nc1ccc(Cl)cc1)c1cscc1Sc1ccc(Cl)cc1	0.85
CSc1nc(C)nc(Nc2ccc(Cl)cc2Cl)c1C#N	-0.83
CSc1nnc(-c2ccc(S(=O)(=O)Oc3cc(Cl)cc(Cl)c3)s2)n1C	1.33
CC(C)(C)c1cc2nc(C(F)(F)F)cc(NNC(=O)c3ccc(Cl)cc3)n2n1	5.22*
CCCN(CCC)S(=O)(=O)c1cccc(-c2cn3cccc(C)c3n2)c1	0.04
COc1ccc(C2C(C(=O)OCC3CCCO3)=C(C)NC3=C2C(=O)CC(C)(C)C3)cc1O (configuration not stated)	-0.23
CCCOC(=O)C1=C(C)NC2=C(C(=O)CC(c3ccccc3OC)C2)C1c1coc2ccccc2c1=O (configuration not stated)	5.98*
CSCCC1Oc2ccccc2C2CC(c3ccccc3O)=NN12 (configuration not stated)	3.78
C#CCSc1nc(-c2ccc(C(F)(F)F)cc2)nc(C)c1C(C)=O	-0.58
Cc1nn(-c2ccccc2)c2nc(-c3ccco3)cc(C(F)(F)F)c12	0.61
COc1ccc(S(=O)(=O)n2ccnc2)cc1C	-1.03
O=C1Nc2ccc(S(=O)(=O)Nc3ccccc3O)c3cccc1c23	7.95*
O=C(Nc1cccnc1)c1cc2nc(-c3ccc(Cl)cc3)cc(C(F)(F)F)n2n1	-2.24
O=C(O)c1ccc2c(=O)n(-c3ccccc3)c(=O)[nH]c2c1	-0.81
Fc1ccccc1NC(=S)N/N=C/c1cccc2ccccc12	3.4*
CC1(C)CCc2cc(/C=C(\C#N)S(C)(=O)=O)ccc2O1	-0.76
O=S(=O)(Nc1ccc(Br)cc1)c1ccccc1	1.76
COc1ccccc1-n1cnc2cc(NCc3ccncc3)ccc21	5.31*
COc1ccc(N=C2SCC(C(C)(C)C)=NN2C)cc1	-1.07
Cc1ccc(-c2nnc(Nc3ccc(O)cc3)c3ccccc23)cc1S(=O)(=O)N(C)C	2.41
SMILES	Dicer inh
COc1ccccc1-n1cnc2cc(Nc3nnc(C)c4ccccc34)ccc21	-0.27
Cc1ccc(O)c(C2=NN3C(C2)c2cc(Br)ccc2OC3c2ccncc2)c1 (configuration not stated)	0.98
COc1ccccc1Nc1nc(Nc2ccccc2OC)nc(N2CCOCC2)n1	0.22
CC(C)(C)c1cc(=O)n2[nH]c(C(F)(F)F)c(-c3ccccc3)c2n1	1.88
c1ccc(-c2nnc3sc(-c4ccco4)nn23)cc1	3.01*
CSc1c(-c2cccs2)c(N)nn1S(=O)(=O)c1ccccc1	3.94*
CCOc1ccc(/C(O)=C2\C(=O)C(=O)N(Cc3cccnc3)C2c2ccc(O)c(OC)c2)cc1 (configuration not stated)	1
FC(F)(F)c1ccnc(Sc2ccccc2NC(=S)Nc2ccc(Cl)cc2)n1	-4
CC(=O)n1cc(/C=C2/N=C(c3ccccc3)OC2=O)c2ccccc21	3.04*
O=C(Cn1nnc(N2CCCCC2)n1)NNC(=S)NC(=O)C1CC1	10.2
Cc1ccc(OCC(=O)NN)c2c1CCC2	-0.96
Cn1c(=O)n(CC(=O)O)c(=O)c2c1nc1n2CCN1c1ccc(Cl)cc1	3.35*
CCC(C)NC(=O)c1nn2c(c1Cl)NC(c1ccc(Cl)cc1)CC2C(F)(F)F (configuration not stated)	4.94*
CCCCN1C2=NC(=O)CN2c2ccccc21	2.89
O=C1CC(c2ccc(Cl)cc2)CC2=C1C(c1cccnc1)n1c(nc3ccccc31)N2 (configuration not stated)	-0.56
O=C(NC(=S)NCC1CC1)c1ccccc1	-0.16
CSc1nc(C)c2cc(C)oc2n1	4.27*
COC(=O)c1sc(-c2ccc(Cl)cc2)cc1NC(=O)c1cccnc1Oc1ccccc1	1.9
Cc1nc2nc(C(F)(F)F)[nH]n2c(=O)c1C	8.44
CCOC(=O)c1c(C)n(C)c2cc(-c3ccc(C)cc3)c(O)cc12	1.98
COc1ccccc1Nc1cccccc1=O	2.68
CC(=O)Nc1nc(CC(=O)O)cs1	0.71
Clc1ccc(CN2CCCN(c3ncnc4scc(-c5ccccc5)c34)CC2)cc1Cl	-0.88
CCOC(=O)c1ccc(-n2nc(C)cc2C)cc1	-0.71
CN/N=C/c1ncc(C(F)(F)F)cc1Cl	1.45
SMILES	Dicer inh
Cc1ccc2c(=O)c(CN3CCCCC3C)c(C)[nH]c2c1C (configuration not stated)	1.13
FC(F)(F)c1c2c(nc3cc(-c4ccc(Cl)cc4)nn13)-c1ccccc1C2	-1.27
Nc1nc(-c2ccccc2)cc(=O)[nH]1	0.66
CCc1ccnc(NC(=O)Nc2ccc(C)c(Cl)c2)c1	-0.36
COc1ccc(C2Nc3c(C)cc(C)cc3-c3cc(C)nn32)cc1OC (configuration not stated)	1
Cc1c(C)c(C)c(CSC2=NCCC2)c(C)c1C	-0.75
CCc1c(O)nc(SCC(=O)N2CCc3ccccc32)n(-c2ccccc2)c1=O	-1
COc1ccc(C2CC(=O)C3=C(C2)Nc2ccccc2NC3c2ccc(Cl)cc2)cc1OC (configuration not stated)	2.37
Cc1c(O)c2cnn(-c3ccccc3)c2[nH]c1=O	0.66
O=C1c2cccc3c(Sc4ccccc4)ccc(c23)C(=O)N1CCc1ccccn1	0.73
CN1C(=O)c2cccc3cccc(c23)S12OC(=O)c1ccccc12 (configuration not stated)	-1.44
O=C1c2cccc3c(Br)ccc(c23)C(=O)N1Cc1ccccc1	1.52
CCOC(=O)Cn1c2c(c(C(F)(F)F)cc1=O)C(=O)CCC2	0.82
COc1cc(/C=N/c2nccs2)ccc1O	3.08*
CCOc1ccc(C2Oc3ccc(Cl)cc3C3CC(c4ccco4)=NN32)cc1 (configuration not stated)	3.82*
CC1=C(C(=O)OC2CCCC2)C(c2cccc(C)c2)C2=C(CCCC2=O)N1 (configuration not stated)	-1.98
Cn1c(=O)c2c(nc(Sc3ccc(Cl)cc3)n2C)n(C)c1=O	3.14*
O=C(CC1(O)C(=O)N(CCc2ccccc2)c2ccc(Br)cc21)c1ccco1 (configuration not stated)	2.64
CCCC(=O)N(c1ccc2oc(=O)sc2c1)S(=O)(=O)c1ccc(F)cc1C	1.69
CC(C)n1c(NCc2ccccc2O)nc2ccccc21	0.13
O=C(OCc1ccccc1)[C@@H](O)c1ccccc1	0.31
O=C(O)[C@@H]1CS[C@H](c2ccccc2)N1	2.44
